In PubChem BioAssay:
The source made the active and inactive calls.

Legend:
[1] = system: PRMT1 (protein arginine N-methyltransferase 1); experiment: small molecules binding arginine methyltransferase PRMT1 – biochemical, small-molecule microarray, 635 nm fluorescence, primary screen (AID 1088); settings: higher = more signal;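 further: binding of Prmt1 protein to compounds spotted on small-molecule microarray slides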
[2] = growth effects on S. cerevisiae YJM789 – YJM789 clinical isolate, OD600, 24 h, basal, primary screen (AID 1089); settings: higher = more signal, called active from +8 up or from −8 down;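 further: growth of clinical yeast isolate S. cerevisiae YJM 789 seeded 1000 cells per well; test concentration not given here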
[3] = S. pombe growth modifiers, basal conditions – strain 972, OD600, 24 h, no modulator, primary screen (AID 1090);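 further: basal condition with compound alone and no growth modifier present; test concentration not given here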; settings: S. pombe 972 growth, higher = more signal, called active from +8 up or from −8 down
[4] = budding yeast growth modifiers under rapamycin – strain BY4716, OD600, 96 h, primary screen (AID 1091); further: test concentration not given here; settings: S. cerevisiae BY4716 + rapamycin, higher = more signal, called active from +8 up or from −8 down
[5] = target: Torsin-1A-interacting protein 2 (Homo sapiens) (UniProt Q8NFQ8); experiment: small molecules binding lysate-expressed LULL1 – cell lysate, human LULL1 lysate, 635/667 nm fluorescence, primary screen (AID 1092); settings: small-molecule microarray, hLULL1 lysate binding, 635 nm fluorescence; higher = more signal;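 further: probe is lysate of COS7 cells overexpressing human LULL1; score merges per-feature 667 nm fluorescence with signal-to-noise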
[6] = optical density change of DRC41 E. coli – strain DRC41, OD650, 24 h, E. coli filamentation project, primary screen (AID 1093);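 further: MC1000 strain lacking acrAB efflux and sulA so SOS filamentation is blocked; test concentration not given here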; settings: E. coli DRC41 growth, higher = more signal, called active from +8 up or from −8 down
[7] = probe aLefty2 binding to arrayed compounds – biochemical, biotinylated probe, 635/667 nm fluorescence, primary screen (AID 1094); settings: small-molecule microarray, higher = more signal;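 further: score merges spot fluorescence near 667 nm with spot signal-to-noise ratio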
[8] = system: Noggin (protein binding on small-molecule microarray); experiment: small molecules binding Noggin protein – biochemical, 635/667 nm fluorescence, primary screen (AID 1095); settings: 635 nm fluorescence, higher = more signal;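 further: score merges 667 nm feature fluorescence with signal to noise over triplicate slides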
[9] = target: Neurogenic locus notch homolog protein 3 (Homo sapiens) (UniProt Q9UM47); experiment: small molecules binding NOTCH3 protein – biochemical, 635/667 nm fluorescence, primary screen (AID 1096); settings: small-molecule microarray, 635 nm fluorescence, higher = more signal
[10] = probe aEGFR binding to arrayed compounds – biochemical, biotinylated probe, 635/667 nm fluorescence, primary screen (AID 1097); settings: small-molecule microarray, higher = more signal;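 further: probe is a biotinylated anti-EGFR antibody binding compounds printed on slides; score combines fluorescence near 667 nm and signal to noise of each spot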

Chain of Neurogenic locus notch homolog protein 3 (Homo sapiens) (Q9UM47 whole entry, looked up): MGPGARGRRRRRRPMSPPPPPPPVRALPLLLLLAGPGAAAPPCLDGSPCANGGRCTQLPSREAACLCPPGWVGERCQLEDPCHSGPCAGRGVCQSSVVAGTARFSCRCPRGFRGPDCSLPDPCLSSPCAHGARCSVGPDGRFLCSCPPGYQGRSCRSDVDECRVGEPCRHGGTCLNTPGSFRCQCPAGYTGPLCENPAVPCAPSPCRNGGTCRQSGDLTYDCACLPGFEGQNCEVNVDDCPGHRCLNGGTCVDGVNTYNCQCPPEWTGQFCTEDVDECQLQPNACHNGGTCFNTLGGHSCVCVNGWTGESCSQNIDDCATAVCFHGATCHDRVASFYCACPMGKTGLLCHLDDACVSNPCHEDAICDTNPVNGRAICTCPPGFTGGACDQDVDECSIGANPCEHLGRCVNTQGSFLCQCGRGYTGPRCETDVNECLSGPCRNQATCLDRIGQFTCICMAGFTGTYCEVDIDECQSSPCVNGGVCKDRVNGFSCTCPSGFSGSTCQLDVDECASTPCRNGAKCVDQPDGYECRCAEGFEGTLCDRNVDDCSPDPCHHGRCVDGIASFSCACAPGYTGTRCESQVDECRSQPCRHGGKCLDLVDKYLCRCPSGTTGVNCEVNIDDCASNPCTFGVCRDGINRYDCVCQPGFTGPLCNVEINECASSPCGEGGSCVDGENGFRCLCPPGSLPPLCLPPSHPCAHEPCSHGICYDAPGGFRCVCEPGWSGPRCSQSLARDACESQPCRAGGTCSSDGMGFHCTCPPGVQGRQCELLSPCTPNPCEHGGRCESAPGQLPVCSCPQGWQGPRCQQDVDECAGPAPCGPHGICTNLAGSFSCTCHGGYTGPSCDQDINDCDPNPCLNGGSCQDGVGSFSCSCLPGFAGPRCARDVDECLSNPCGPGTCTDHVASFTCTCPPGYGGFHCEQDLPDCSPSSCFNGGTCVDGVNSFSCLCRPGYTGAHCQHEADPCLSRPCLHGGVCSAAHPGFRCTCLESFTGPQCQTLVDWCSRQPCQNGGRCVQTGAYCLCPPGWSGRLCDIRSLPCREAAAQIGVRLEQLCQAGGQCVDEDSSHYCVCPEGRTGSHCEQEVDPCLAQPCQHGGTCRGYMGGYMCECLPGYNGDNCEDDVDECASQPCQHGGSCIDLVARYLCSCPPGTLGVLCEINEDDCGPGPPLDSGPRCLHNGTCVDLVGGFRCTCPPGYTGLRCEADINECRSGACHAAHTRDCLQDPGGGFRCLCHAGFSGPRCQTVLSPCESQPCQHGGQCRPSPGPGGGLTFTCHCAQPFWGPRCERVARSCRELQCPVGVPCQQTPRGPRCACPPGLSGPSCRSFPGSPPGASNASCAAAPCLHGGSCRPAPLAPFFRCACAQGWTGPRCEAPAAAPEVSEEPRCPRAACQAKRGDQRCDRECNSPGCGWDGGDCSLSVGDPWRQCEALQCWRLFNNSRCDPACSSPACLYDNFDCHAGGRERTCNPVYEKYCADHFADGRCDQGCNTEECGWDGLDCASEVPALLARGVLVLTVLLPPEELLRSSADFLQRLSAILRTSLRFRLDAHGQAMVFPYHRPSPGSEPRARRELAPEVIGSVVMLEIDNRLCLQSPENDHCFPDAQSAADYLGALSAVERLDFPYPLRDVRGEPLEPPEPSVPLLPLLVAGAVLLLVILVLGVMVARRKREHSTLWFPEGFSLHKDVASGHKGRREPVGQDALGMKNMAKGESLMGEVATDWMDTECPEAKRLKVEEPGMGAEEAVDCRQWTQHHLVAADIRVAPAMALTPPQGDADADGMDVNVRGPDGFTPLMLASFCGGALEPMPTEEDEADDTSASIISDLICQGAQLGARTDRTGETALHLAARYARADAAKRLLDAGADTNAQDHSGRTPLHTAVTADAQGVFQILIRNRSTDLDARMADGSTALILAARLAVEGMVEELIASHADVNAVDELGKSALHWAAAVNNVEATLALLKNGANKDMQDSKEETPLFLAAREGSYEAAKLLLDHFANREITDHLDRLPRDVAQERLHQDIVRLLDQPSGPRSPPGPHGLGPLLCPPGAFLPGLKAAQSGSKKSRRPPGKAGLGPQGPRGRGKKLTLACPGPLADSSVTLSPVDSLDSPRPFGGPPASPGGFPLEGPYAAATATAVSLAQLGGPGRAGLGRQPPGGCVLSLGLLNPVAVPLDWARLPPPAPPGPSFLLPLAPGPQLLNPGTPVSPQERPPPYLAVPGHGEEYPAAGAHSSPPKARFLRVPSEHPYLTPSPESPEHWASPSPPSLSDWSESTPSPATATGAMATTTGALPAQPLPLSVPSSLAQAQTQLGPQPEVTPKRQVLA
Chain of Torsin-1A-interacting protein 2 (Homo sapiens) (Q8NFQ8 whole entry, looked up): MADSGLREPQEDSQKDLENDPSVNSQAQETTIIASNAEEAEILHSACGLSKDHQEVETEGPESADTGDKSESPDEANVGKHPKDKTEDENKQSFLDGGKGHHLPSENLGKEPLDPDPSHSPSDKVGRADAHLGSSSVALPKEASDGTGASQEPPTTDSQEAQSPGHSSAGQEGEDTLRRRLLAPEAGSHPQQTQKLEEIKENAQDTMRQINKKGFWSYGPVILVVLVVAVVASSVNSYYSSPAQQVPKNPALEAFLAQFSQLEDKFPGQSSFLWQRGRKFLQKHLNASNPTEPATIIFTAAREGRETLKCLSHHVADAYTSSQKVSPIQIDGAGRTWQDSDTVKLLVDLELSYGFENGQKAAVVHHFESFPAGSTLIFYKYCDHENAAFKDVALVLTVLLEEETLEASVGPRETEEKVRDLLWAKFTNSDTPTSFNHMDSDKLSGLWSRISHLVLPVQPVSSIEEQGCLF

SMILES	composite z-score [1]	z-score [2]	z-score [3]	z-score [4]	composite z-score [5]	z-score [6]	composite z-score [7]	composite z-score [8]	composite z-score [9]	composite z-score [10]
C=CC[C@@H]1C=C[C@H](ON=C(C)CCN2CCCCc3nc(C)c(C)cc32)[C@@H](CO)O1	1.47	-1.19 (inactive)	0.805 (inactive)	-0.508 (inactive)	1.77	-0.0376 (inactive)	-0.0769	1.21	0.67	0.044
O=C(NCCC[N+]1=CC=NC1c1ccccc1)N1CCCc2nc(-c3ccc(Br)cc3)ccc21 (stereo not given)	-0.476	-0.435 (inactive)	-1.69 (inactive)	0.763 (inactive)	0.0594	2.39 (inactive)	-0.0616	0.232	-0.378	-0.0183
CON=C[C@@H](OC)[C@H](C)C=CCC(=O)OC	-0.608	-0.177 (inactive)	-0.289 (inactive)	-0.0697 (inactive)	-0.312	0.0478 (inactive)	-0.0702	0.327	-0.151	-0.22
CC(C)=CCCC(C)=CCON=C1[C@H]2CCn3c(=O)n(-c4ccccc4)c(=O)n3[C@H]2[C@H](O)[C@@H]2O[C@H]12	1.56	-0.504 (inactive)	-5.66 (inactive)	-0.784 (inactive)	2.36	-1.1 (inactive)	0.207	0.59	1.07	-0.0211
CC(=O)OC[C@H]1O[C@H](CC=NOC(C)CN2CCCCc3nc(C)c(C)cc32)C=C[C@@H]1OC(C)=O (stereo not given in full)	1.54	-0.814 (inactive)	-0.0245 (inactive)	-0.151 (inactive)	1.51	0.522 (inactive)	0.176	1.13	1.01	0.43
CC(=O)OC[C@H]1O[C@H](CCON=C(C)CCN2CCCc3nc(C)c(C)cc32)C=C[C@@H]1OC(C)=O	1.54	0.569 (inactive)	0.339 (inactive)	0.61 (inactive)	1.31	1.08 (inactive)	0.118	0.754	1.04	0.577
CC(CCN1CCc2nc(-c3ccccc3)c(-c3ccccc3)cc2C1)=NOC(C)CN1CCCc2nc(C)c(C)cc21 (stereo not given)	1.56	-1.4 (inactive)	-12.6 (active)	-3.45 (inactive)	2.22	0.419 (inactive)	0.0704	0.582	1.09	0.0709
O=C1C=C[C@@H](O)[C@@H]2[C@@H]3C(=O)N(Cc4ccc5c(c4)OCO5)C(=O)[C@@H]3CC[C@@H]12	-0.846	0.564 (inactive)	-0.681 (inactive)	0.621 (inactive)	0.221	0.446 (inactive)	-0.116	0.652	0.676	-0.0731
CCCNC(=O)OC[C@H]1O[C@H](CCON=C[C@@H](NS(=O)(=O)c2ccc(C)cc2)[C@H](C)C=CCC(=O)OC)C=C[C@@H]1Oc1ccc(OC)cc1	0.409	-1.21 (inactive)	0.331 (inactive)	-0.148 (inactive)	-0.0006	-0.0353 (inactive)	-0.181	0.0599	-0.0703	-0.0443
C=CCOCC1CN2[C@@H](CC[C@@H](C)[C@@H]2c2ccc(Br)cc2)C(=O)O1 (stereo not given in full)	-0.149	-0.349 (inactive)	-0.592 (inactive)	0.338 (inactive)	-0.581	0.415 (inactive)	-0.296	0.167	-0.405	-0.0953
O=C1[C@H]2[C@H]3[C@H](O)[C@H](O)CC(=NOC[C@@H](O)COCc4ccco4)[C@@H]3CC[C@H]2C(=O)N1Cc1ccc2c(c1)OCO2	1.4	0.421 (inactive)	0.674 (inactive)	0.463 (inactive)	-0.689	2.06 (inactive)	-0.172	1.17	-0.177	-0.0177
CCOC(=O)[C@H](Cc1ccccc1)NC(=O)CCC1CC(OC(=O)NCc2cccc3ccccc23)CC2(CCCC(COC(=O)NCCc3ccccc3OC)O2)O1 (stereo not given in full)	1.4	0.105 (inactive)	0.503 (inactive)	0.296 (inactive)	1.95	-0.164 (inactive)	0.0108	0.591	0.819	-0.0396
C[C@@H]1CC[C@@H](C(=O)O)N[C@H]1c1cccc(N2CCOCC2)c1	-0.618	0.395 (inactive)	-0.623 (inactive)	-0.591 (inactive)	0.879	1.64 (inactive)	-0.106	0.377	0.597	-0.106
COc1ccc2c(c1)O[C@@H](c1cccc(C(F)(F)F)c1)[C@H](O)C2=O	0.222	-3.42 (inactive)	-6.34 (inactive)	-0.489 (inactive)	1.19	1.2 (inactive)	-0.261	0.614	0.661	0.0251
CCc1cc2c(nc1CC)CCN(CCC(C)=NOCC[C@@H]1C=C[C@H](OC(C)=O)[C@@H](COC(C)=O)O1)C2	1.54	-0.391 (inactive)	0.591 (inactive)	0.521 (inactive)	0.796	0.956 (inactive)	0.251	1.21	0.546	0.0579
COC(=O)[C@@H]1CC[C@H](C)[C@@H](c2ccc(Br)cc2)N1C[C@@H](O)CN=[N+]=[N-]	0.382	-1.44 (inactive)	-10.1 (active)	-0.243 (inactive)	0.147	0.323 (inactive)	-0.0412	0.162	0.0511	-0.0902
C[C@H]1CC[C@@H](C(=O)O)N[C@@H]1c1ccc(C#Cc2ccccc2)cc1	1.52	-26.4 (active)	-21.1 (active)	-3.15 (inactive)	1.78	0.161 (inactive)	-0.0615	0.875	1.09	0.0651
COC(=O)[C@H](C)NC(=O)CCC1CC(OC(=O)NCCc2ccc(F)cc2)CC2(CCCC(COC(=O)NCC3CCCCC3)O2)O1 (stereo not given in full)	1.49	-0.797 (inactive)	-0.781 (inactive)	0.689 (inactive)	2.16	-0.718 (inactive)	-0.139	0.883	1.06	0.0207
Cc1cc2c(nc1C)CCCCN2CC(O)CN1CCCc2nc(-c3ccc(Br)cc3)ccc21 (stereo not given)	0.829	-0.178 (inactive)	-0.616 (inactive)	-0.051 (inactive)	-0.0639	0.353 (inactive)	-0.0083	0.558	1.11	0.0122
CC(=O)OC[C@H]1O[C@@H](ON=C(C)CCN2CCCCc3nc(C)c(C)cc32)[C@H](OC(C)=O)[C@@H](OC(C)=O)[C@@H]1OC(C)=O	1.53	-0.61 (inactive)	-0.149 (inactive)	-0.175 (inactive)	1.07	-0.871 (inactive)	-0.0179	0.708	0.927	0.145
CO[C@@H]1C=CCC(=O)N[C@@H](C)C(=O)OC[C@@H](NS(=O)(=O)c2ccc(C)cc2)[C@H](C)C=CCC(=O)OC[C@H]1C	0.375	-0.413 (inactive)	-0.266 (inactive)	-0.411 (inactive)	-1.35	0.0927 (inactive)	-0.15	0.98	-0.381	-0.123
CO[C@@H]1[C@H](O)CO[C@H]1C=Cc1ccccc1	0.524	0.335 (inactive)	-1.14 (inactive)	-0.376 (inactive)	0.363	0.447 (inactive)	-0.0895	0.396	0.0872	-0.0581
CC(=O)OC[C@H]1O[C@H](CCON=C(C)C)C=C[C@@H]1OC(C)=O	0.0126	0.765 (inactive)	0.568 (inactive)	0.748 (inactive)	0.24	0.193 (inactive)	-0.152	0.373	0.0158	-0.0364
COCCNC(=O)OCC1CCCC2(CC(OC(=O)NCc3cccc4ccccc34)CC(CCC(=O)N[C@@H](C)C(=O)OC)O2)O1 (stereo not given in full)	1.55	1.48 (inactive)	1.4 (inactive)	2.67 (inactive)	1.29	0.22 (inactive)	-0.145	1.18	1.05	-0.0978
COc1ccc(-c2cnnc(CCCn3ccnc3-c3ccccc3)n2)cc1	0.576	-0.128 (inactive)	-0.513 (inactive)	1.36 (inactive)	0.662	0.222 (inactive)	-0.125	0.592	0.876	0.137
C[C@]12CCC3c4ccc(OCC5CO5)cc4CCC3C1CC[C@@H]2O (stereo not given in full)	0.205	0.199 (inactive)	-4.77 (inactive)	-0.494 (inactive)	2.11	0.392 (inactive)	0.124	0.0768	0.162	0.0025
COc1ccc(O[C@H]2C=C[C@@H](c3ccccc3)O[C@@H]2COC(=O)NCc2cccc3ccccc23)cc1	0.133	0.68 (inactive)	0.393 (inactive)	1.28 (inactive)	0.33	-0.477 (inactive)	-0.106	0.0672	-0.574	-0.122
CC(=O)OC[C@H]1O[C@H](CC=NOC[C@@H](O)COCc2ccco2)C=C[C@@H]1OC(C)=O	1.54	0.441 (inactive)	-0.0992 (inactive)	0.116 (inactive)	-0.275	0.53 (inactive)	0.0658	1.77	-0.084	0.495
CCOC(=O)[C@H](Cc1ccccc1)NC(=O)CCC1CC(OC(=O)NCc2cccc3ccccc23)CC2(CCCC(COC(=O)NCCOc3ccccc3)O2)O1 (stereo not given in full)	1.57	-0.851 (inactive)	-0.421 (inactive)	-0.792 (inactive)	3.18	-0.325 (inactive)	-0.122	0.734	1.12	-0.0828
CC(C)=CCCC(C)=CCON=C1C[C@@H](O)[C@@H](O)[C@@H]2[C@@H]3C(=O)N([C@@H](C)c4ccccc4)C(=O)[C@@H]3CC[C@@H]12	-0.744	-0.208 (inactive)	0.301 (inactive)	-0.362 (inactive)	0.676	0.215 (inactive)	-0.166	0.331	0.508	-0.111
